The record followed here is publication PMC7862700, “An all-to-all approach to the identification of sequence-specific readers for epigenetic DNA modifications on cytosine”.

Holding throughout (assay): DAPPL (digital affinity profiling via proximity ligation, sequencing); 10 mM Tris-HCl pH 7.5, 50 mM NaCl, 1 mM DTT, 4% glycerol, room temperature, 30 min; GST-TFs on glutathione beads, 16-mer random dsDNA library, 0.1% formaldehyde crosslink after washing; high values mean tight binding
Common to all, as to details: protein: recombinant; tags: N-terminal GST; dsDNA, one strand shown

The target in assay [1] is T1, FLI1 (Homo sapiens, UniProt Q01543 1-452).
T1 sequence: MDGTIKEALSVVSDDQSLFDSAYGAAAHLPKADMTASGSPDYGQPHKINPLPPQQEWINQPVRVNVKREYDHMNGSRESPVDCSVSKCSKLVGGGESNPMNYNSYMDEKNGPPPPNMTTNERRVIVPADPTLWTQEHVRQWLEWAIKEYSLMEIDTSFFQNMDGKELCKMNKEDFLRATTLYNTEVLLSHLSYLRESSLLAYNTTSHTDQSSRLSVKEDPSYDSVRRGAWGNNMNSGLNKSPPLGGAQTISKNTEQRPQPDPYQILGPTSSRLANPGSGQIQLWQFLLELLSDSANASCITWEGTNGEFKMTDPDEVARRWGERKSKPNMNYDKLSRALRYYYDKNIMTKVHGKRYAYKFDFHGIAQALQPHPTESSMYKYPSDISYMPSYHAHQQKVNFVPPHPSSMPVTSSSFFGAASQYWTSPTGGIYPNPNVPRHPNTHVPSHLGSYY
The gist of the method:
(§1)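 Human transcription factors fused to GST were expressed in yeast, captured on glutathione beads, given DNA barcodes and pooled with a GST-only negative control. Pools were incubated with 200 nmole of a 16-mer random double-stranded DNA library in Tris/NaCl/DTT/glycerol buffer at room temperature for 30 min. They were then washed, crosslinked with 0.1% formaldehyde, proximity-ligated (BsaI/T4 ligase, 1 h, 37 °C), PCR-amplified and sequenced on an Illumina NextSeq500. Binding signal is each 6-mer's read frequency for a factor divided by its frequency for the GST control.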

Assay [2] deals with T2, ELK1 (Homo sapiens, UniProt P19419 1-428).
T2 sequence: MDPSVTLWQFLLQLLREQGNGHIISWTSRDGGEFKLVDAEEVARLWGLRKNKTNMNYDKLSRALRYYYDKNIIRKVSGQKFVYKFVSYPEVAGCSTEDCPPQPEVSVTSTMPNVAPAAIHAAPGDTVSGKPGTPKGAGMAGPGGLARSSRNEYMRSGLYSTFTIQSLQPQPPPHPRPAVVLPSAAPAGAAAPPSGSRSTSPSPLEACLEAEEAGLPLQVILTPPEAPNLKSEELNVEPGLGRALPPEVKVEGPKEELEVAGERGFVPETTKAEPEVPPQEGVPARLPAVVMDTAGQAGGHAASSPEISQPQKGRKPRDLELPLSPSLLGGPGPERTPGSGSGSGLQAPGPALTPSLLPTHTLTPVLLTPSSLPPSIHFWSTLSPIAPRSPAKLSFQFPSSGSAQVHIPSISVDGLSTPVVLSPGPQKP
Summed up: as §1

For assay [3], the target named is ELF1 (Homo sapiens, UniProt P32519 1-619). The gist of the method:
as §1

For assay [4], the target named is T3, EHF (Homo sapiens, UniProt Q9NZC4 1-300).
T3 sequence: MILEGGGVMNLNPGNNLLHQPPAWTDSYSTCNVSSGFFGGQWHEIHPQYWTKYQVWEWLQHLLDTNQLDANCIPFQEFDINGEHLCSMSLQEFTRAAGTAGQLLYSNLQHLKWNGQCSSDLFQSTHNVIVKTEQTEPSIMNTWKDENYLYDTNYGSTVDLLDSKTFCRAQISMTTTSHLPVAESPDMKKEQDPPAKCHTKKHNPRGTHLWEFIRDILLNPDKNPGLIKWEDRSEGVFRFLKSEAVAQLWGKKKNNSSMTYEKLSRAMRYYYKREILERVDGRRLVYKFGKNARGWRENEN
Summed up:
as §1

Assay [5] has as its target ELF4 (Homo sapiens, UniProt Q99607 1-663). The gist of the method:
as §1

Assay [6] concerns the target T4, ELF3 (Homo sapiens, UniProt P78545 1-371).
T4 sequence: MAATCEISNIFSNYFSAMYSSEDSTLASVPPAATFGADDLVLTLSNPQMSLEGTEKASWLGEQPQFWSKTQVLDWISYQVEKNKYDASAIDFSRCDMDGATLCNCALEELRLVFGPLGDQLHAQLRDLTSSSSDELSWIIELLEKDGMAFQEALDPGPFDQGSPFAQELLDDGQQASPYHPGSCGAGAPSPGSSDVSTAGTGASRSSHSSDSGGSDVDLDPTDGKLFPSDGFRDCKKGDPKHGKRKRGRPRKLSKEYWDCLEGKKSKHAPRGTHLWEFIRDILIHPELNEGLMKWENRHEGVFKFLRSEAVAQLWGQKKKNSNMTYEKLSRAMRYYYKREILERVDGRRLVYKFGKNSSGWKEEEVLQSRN
The gist of the method: as §1

Assay [7] deals with ETV1 (Homo sapiens, UniProt P50549 1-477). Summed up:
as §1

For assay [8], the target named is T5, ERF (Homo sapiens, UniProt P50548 1-548).
T5 sequence: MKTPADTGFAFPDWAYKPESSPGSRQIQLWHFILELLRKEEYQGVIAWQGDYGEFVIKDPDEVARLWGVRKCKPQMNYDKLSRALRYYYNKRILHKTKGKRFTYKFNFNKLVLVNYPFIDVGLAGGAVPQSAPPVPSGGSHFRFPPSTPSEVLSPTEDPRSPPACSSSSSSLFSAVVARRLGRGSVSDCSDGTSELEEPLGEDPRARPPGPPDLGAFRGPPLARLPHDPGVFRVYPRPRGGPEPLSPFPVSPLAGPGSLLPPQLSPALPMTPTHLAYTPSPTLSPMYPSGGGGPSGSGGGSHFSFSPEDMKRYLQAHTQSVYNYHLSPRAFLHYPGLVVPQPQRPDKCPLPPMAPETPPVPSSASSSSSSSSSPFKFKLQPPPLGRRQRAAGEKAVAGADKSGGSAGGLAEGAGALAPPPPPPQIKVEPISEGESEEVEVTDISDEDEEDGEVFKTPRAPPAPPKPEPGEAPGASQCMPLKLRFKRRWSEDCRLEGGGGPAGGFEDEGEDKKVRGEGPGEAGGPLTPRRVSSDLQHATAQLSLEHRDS
Summed up:
as §1

For assay [9], the target named is T6, ETV7 (Homo sapiens, UniProt Q9Y603 1-341).
T6 sequence: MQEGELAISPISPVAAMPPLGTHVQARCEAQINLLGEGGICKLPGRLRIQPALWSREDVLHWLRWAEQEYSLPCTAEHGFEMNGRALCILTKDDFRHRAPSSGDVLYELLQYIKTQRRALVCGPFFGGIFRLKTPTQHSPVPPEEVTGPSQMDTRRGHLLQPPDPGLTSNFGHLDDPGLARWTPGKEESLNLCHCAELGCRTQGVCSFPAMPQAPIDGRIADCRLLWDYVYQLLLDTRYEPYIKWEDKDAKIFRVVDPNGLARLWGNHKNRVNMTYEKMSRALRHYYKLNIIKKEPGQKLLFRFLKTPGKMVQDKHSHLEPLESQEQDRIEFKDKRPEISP
The gist of the method: as §1

Assay [10] deals with SPIB (Homo sapiens, UniProt Q01892 1-262). The gist of the method: as §1
Assay [11] concerns the target T7, ETV2 (Homo sapiens, UniProt O00321 1-342).
T7 sequence: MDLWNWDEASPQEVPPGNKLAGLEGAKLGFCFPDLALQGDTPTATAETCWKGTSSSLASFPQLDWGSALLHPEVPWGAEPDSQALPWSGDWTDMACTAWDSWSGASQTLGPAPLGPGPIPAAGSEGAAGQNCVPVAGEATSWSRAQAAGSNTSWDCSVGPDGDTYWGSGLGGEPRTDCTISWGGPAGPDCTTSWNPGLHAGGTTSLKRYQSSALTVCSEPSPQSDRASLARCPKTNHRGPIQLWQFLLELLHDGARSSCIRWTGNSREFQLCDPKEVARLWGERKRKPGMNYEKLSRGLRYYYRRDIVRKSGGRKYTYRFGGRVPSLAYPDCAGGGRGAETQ
Summed up: as §1

The target in assay [12] is T8, ELK4 (Homo sapiens, UniProt P28324-2 1-405).
T8 sequence: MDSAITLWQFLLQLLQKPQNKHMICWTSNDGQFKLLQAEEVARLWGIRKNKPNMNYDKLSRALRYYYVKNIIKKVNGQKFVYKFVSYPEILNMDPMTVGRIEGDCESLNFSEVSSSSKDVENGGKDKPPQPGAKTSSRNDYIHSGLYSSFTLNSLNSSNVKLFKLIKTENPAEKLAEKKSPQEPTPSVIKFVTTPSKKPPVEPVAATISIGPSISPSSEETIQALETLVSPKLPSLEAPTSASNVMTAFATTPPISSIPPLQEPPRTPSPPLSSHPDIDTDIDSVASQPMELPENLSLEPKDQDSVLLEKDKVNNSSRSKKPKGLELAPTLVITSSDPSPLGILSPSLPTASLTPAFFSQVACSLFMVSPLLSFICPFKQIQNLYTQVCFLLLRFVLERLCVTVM
The gist of the method: as §1

Assay [13] concerns the target T9, ETV3 (Homo sapiens, UniProt P41162-2 1-143).
T9 sequence: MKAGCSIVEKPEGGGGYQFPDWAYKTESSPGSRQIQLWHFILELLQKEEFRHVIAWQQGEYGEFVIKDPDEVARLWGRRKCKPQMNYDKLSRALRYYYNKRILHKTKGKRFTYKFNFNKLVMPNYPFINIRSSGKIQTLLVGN
Summed up:
as §1

The target in assay [14] is ETV6 (Homo sapiens, UniProt P41212 1-452). Summed up:
as §1

Chain of ELF4 (Q99607 whole entry): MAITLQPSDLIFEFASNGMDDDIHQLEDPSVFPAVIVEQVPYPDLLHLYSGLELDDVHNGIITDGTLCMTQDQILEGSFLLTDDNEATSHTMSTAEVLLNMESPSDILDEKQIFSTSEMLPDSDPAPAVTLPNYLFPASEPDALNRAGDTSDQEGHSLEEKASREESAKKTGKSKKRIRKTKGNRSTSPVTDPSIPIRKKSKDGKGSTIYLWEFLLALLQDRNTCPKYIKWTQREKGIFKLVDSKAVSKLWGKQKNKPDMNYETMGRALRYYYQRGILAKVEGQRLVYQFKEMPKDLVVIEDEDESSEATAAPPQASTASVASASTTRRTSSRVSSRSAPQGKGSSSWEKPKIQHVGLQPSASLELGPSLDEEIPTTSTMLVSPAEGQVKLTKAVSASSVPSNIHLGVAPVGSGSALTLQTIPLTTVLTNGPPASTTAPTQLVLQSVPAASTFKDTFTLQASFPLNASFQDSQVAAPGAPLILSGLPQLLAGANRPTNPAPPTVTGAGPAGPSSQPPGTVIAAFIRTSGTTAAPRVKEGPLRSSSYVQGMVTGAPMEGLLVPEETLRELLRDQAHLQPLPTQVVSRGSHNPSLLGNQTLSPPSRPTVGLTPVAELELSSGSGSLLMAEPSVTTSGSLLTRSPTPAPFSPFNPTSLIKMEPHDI
Chain of ELF1 (P32519 whole entry): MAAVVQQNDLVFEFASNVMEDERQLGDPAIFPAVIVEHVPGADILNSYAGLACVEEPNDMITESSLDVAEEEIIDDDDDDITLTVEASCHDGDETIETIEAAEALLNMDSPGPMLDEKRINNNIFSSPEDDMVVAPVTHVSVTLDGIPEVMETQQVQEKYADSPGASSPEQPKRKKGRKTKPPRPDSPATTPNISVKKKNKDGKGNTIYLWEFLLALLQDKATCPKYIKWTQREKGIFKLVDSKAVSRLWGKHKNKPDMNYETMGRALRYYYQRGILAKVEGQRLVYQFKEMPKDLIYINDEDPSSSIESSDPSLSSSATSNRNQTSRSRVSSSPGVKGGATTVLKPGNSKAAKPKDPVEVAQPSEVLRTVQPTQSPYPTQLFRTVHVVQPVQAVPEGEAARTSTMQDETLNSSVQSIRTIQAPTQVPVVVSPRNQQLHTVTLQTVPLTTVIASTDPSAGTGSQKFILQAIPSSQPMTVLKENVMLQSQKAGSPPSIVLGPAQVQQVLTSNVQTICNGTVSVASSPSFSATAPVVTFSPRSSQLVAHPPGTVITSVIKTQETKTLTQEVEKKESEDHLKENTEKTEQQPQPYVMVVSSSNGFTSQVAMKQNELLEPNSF
Chain of ETV1 (P50549 whole entry): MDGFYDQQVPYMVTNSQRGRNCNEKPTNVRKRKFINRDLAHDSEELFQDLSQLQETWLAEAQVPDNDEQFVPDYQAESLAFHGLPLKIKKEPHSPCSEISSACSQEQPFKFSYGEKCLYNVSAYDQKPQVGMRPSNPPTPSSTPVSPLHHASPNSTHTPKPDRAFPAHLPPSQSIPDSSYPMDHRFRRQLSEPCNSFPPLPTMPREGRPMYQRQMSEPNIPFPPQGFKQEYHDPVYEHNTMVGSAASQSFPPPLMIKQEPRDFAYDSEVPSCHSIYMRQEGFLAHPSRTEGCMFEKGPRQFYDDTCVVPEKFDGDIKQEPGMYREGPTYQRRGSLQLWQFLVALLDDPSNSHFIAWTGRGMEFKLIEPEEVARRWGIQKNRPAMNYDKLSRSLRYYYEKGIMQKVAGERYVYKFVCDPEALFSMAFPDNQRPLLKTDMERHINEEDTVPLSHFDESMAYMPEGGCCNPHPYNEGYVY
Chain of SPIB (Q01892 whole entry): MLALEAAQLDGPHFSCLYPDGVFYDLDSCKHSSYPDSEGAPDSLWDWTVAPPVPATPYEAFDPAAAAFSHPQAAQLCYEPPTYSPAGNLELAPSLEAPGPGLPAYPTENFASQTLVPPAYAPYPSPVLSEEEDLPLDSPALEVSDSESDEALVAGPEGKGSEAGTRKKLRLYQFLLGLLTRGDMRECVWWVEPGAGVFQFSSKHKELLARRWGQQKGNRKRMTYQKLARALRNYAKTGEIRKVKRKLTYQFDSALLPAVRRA
Chain of ETV6 (P41212 whole entry): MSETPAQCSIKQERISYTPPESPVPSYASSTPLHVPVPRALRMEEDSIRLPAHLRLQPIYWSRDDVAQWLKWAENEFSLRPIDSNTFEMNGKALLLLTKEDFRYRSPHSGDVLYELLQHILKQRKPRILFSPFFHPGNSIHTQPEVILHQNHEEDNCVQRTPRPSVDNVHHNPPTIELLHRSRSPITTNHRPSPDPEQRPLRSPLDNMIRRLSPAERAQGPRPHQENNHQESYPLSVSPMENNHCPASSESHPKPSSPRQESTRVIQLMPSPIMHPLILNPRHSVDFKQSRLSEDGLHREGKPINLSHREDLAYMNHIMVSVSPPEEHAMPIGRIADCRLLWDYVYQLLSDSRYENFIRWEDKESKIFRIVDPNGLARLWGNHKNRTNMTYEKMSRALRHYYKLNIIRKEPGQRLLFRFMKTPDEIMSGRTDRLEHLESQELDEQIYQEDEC

For the sequence ATTGAG, the binding signal was 1.08 fold enrichment (6-mer frequency, TF over GST control) in assay [1]; 1.12 fold enrichment (6-mer frequency, TF over GST control) in assay [2]; 1 fold enrichment (6-mer frequency, TF over GST control) in assay [3]; 1.01 fold enrichment (6-mer frequency, TF over GST control) in [4]; 1.05 fold enrichment (6-mer frequency, TF over GST control) in [5]; 1 fold enrichment (6-mer frequency, TF over GST control) in [6]. Besides, the binding signal was 1.01 fold enrichment (6-mer frequency, TF over GST control) in assay [7]; 1.02 fold enrichment (6-mer frequency, TF over GST control) in [8]; 1.08 fold enrichment (6-mer frequency, TF over GST control) in assay [9].

In the case of CGGCCC, the binding signal in assay [1] was 1.05 fold enrichment (6-mer frequency, TF over GST control); in assay [2], 1.03 fold enrichment (6-mer frequency, TF over GST control); in assay [3] it was 1.01 fold enrichment (6-mer frequency, TF over GST control); in assay [10] it was 1.07 fold enrichment (6-mer frequency, TF over GST control); in assay [5] it was 1.03 fold enrichment (6-mer frequency, TF over GST control); in assay [11], 1.19 fold enrichment (6-mer frequency, TF over GST control). The binding signal is 1.01 fold enrichment (6-mer frequency, TF over GST control) in assay [8] and 1.05 fold enrichment (6-mer frequency, TF over GST control) in assay [9].

Turning to GTGCGC, the binding signal in [1] was 1.02 fold enrichment (6-mer frequency, TF over GST control); in [12], 1.15 fold enrichment (6-mer frequency, TF over GST control); in assay [11] it was 1.02 fold enrichment (6-mer frequency, TF over GST control); in [13], 1.04 fold enrichment (6-mer frequency, TF over GST control); in [14] it was 1.03 fold enrichment (6-mer frequency, TF over GST control).

For the sequence GACGTT, the binding signal in [1] is 1.05 fold enrichment (6-mer frequency, TF over GST control).
